Hits are enriched below; roughly 2.3% of the tested compounds scored in any of these assays.
M1 antag: human CHRM1 antagonism; CHO-K1 hM1, Fluo-8 calcium fluorescence, ACh EC80 antagonist; inhibition, % at 3 µM; P11229; hit rate 1.3% among 360,000;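 active = percent inhibition above its own plate's cutoff, namely the mean of that plate's compound wells plus 3 SD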;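 also: peak over basal fluorescence ratio during 140 s after agonist addition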
Target sequence (P11229 whole entry, looked up): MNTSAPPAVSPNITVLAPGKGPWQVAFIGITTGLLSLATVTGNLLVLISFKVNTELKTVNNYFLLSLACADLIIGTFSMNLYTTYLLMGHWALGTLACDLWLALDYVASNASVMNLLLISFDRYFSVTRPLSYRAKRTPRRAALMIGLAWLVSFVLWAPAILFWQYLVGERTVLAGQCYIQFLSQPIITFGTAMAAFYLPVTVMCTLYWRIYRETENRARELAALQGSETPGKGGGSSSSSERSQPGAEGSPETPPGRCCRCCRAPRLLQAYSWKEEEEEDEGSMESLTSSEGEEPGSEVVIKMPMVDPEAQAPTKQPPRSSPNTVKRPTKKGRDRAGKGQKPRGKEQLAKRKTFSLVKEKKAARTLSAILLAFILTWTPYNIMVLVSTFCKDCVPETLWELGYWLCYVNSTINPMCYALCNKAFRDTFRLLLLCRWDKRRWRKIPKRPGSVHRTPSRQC
M1 ag: human M1 muscarinic receptor agonism; P11229; CHO-K1 hM1, Fluo-8 calcium fluorescence, agonist mode; 0% DMSO, 100% acetylcholine EC100; activation, % at 3 µM; hit rate 0.33% among 360,000;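 active = activation above the run's mean compound activation plus 3 SD, cut at about 16% in these data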;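 also: peak over basal fluorescence ratio within a 140 s kinetic read after compound addition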
CHO-K1 Ca PAM: nonselective activator or artifact in parental CHO-K1 calcium assay; ATP EC20, Fluo-8 calcium fluorescence; 0% at ATP EC20, 100% at ATP max; activation, % at 3 µM; hit rate 0.02% among 360,000; AID 602247;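 active = activation above the run cutoff, the mean activation of all test compounds plus 3 SD, cut at about 40% in these data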;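 also: peak over basal fluorescence ratio in a 140 s read after ATP addition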
CHO-K1 Ca antag: counter-screen for M1 antagonists: effect in parental CHO-K1 cells | ATP-induced calcium, Fluo-8 fluorescence | inhibition, % at 3 µM | hit rate 0.6% among 360,000 | AID 602250;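 active = inhibition above a per-plate cutoff, the plate's mean sample inhibition plus 3 SD, cut at about 24% in these data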
M1 PAM: positive allosteric modulators of human M1 muscarinic receptor. CHO-K1 hM1, Fluo-8 calcium fluorescence, ACh EC20; 0% = ACh EC20, 100% = maximal ACh. P11229. hit rate 0.088% among 360,000. activation, % at 3 µM; in the data active = activation above about 19%, passing the limit was not always enough
CHO-K1 Ca ag: M1 agonist counterscreen hit in parental CHO-K1 cells | Fluo-8 calcium fluorescence; scaled to maximal ATP response, vehicle zero | activation, % at 3 µM | hit rate 0.48% among 360,000; in the data active = activation above about 15%;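 also: untransfected CHO-K1 host cells lacking M1 receptor as counterscreen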
Large screens that a line does not name were inactive.

CCCCN1C2=NC(c3ccccc3)CN2c2ccccc21 (centres undefined)	M1 antag 40
COc1ccc(-c2cc(C(F)(F)F)nc(SCCC(=O)NCc3ccccc3)n2)cc1	CHO-K1 Ca antag 28.9
CCN(CC)CC(=O)N1c2ccccc2Sc2ccc(Cl)cc21	M1 antag 99
CCN(C[C@H]1N[C@@](Cc2ccccc2)(C(=O)OC)[C@H]2C(=O)N(C)C(=O)[C@@H]12)C(=O)c1ccccc1	none
COc1cc2c(-c3ccc4cc[nH]c4c3)c(-c3ccsc3)oc(=O)c2cc1OC	M1 antag 37
O=C(Nc1ccccc1)c1ccc(CN2CCc3ccccc3C2)cc1	CHO-K1 Ca antag 24
COc1ccc(CCNC(=O)C(=O)NCC2CCCN2S(=O)(=O)c2ccc(OC)cc2)cc1 (centres undefined)	M1 antag 27
Cc1nc2nc(SCC(=O)N3CCOCC3)nn2c(C)c1Cc1c(F)cccc1Cl	none
N#C/C(=C\c1ccc(N2CCOCC2)o1)C(=O)NC1CCCCC1	CHO-K1 Ca ag 16
CC1(C)N=C(SCC(=O)Nc2ccc(Cl)cc2Cl)C(c2ccccc2)=N1	none
Fc1ccccc1C1c2[nH]c3ccccc3c2CCN1Cc1cccn1-c1ncccn1 (centres undefined)	none
Cc1nc2nc(SCC(=O)NCCCN3CCCC(C)C3)nn2c(C)c1Cc1ccccc1Cl (centres undefined)	M1 antag 63.2
Cc1cc(S(=O)(=O)NC2CCN(Cc3ccccc3)CC2)c(C)cc1Cl	M1 antag 52
CN(C)c1ccc(C(=O)Nc2cccc(S(=O)(=O)N3CCCC3)c2)cc1	M1 antag 46
O=C1CC(N2CCN(C/C=C/c3ccccc3)CC2)C(=O)N1Cc1cccs1 (centres undefined)	M1 antag 87
CC(=O)c1cccc(N(C(=O)CNC(=O)c2cccs2)C(C(=O)NCC2CCCO2)c2ccccc2)c1 (centres undefined)	none
CCCCNc1c(-c2ccc(OC)c(SC3CCCCC3)c2)nc2cc(C)ccn12	none
Cc1cc(C)c(-c2csc(NC(=O)c3cc([N+](=O)[O-])ccc3N3CCOCC3)n2)c(C)c1	M1 antag 59
CC(=O)Nc1nnc([N+](=O)[O-])s1	none
COc1ccc(CN2CC[C@@H](N3CCOCC3)[C@H](O)C2)cc1F	none
N#Cc1cc(NC(=O)c2ccc(Cl)cc2)ccc1Sc1ccccc1	M1 antag 32.4
CCN(Cc1ccc(O)cc1)CC1CCCN(CCc2cccc(F)c2)C1 (centres undefined)	none
O=C(Nc1cccnc1)Nc1cc(Cl)cc(Cl)c1	CHO-K1 Ca antag 37
CCOC(=O)c1c(C)[nH]c(C(=O)OCC(=O)Nc2cc(Cl)ccc2OC)c1C	none
C[C@H]1CN([C@@H](C)CO)C(=O)CCCn2nncc2CO[C@@H]1CN(C)Cc1ccccc1	none
CCN(C(=O)COC(=O)/C=C/c1c(C)nn(-c2ccccc2)c1C)c1c(N)n(Cc2ccccc2)c(=O)[nH]c1=O	none
Cc1ccc(S(=O)(=O)N2[C@@H](c3ccc(C(C)(C)C)cc3)C(C(=O)O)=CC[C@H]2c2cccs2)cc1	CHO-K1 Ca antag 34
COc1ccccc1CCc1nnc(CCC(=O)N(C)Cc2cccc3cnccc23)o1	CHO-K1 Ca antag 25.3
CCCc1nn(C)c(C(N)=O)c1[N+](=O)[O-]	none
COc1ccc(N2CCN(C(=O)Oc3ccc([N+](=O)[O-])cc3)CC2)cc1	none (no result: M1 antag, M1 ag, M1 PAM)
Cc1c(C(=O)N(C)CCCCN2CCOCC2)oc2c(F)cccc12	none
Cc1ccc(-c2nc(CN3CCN(C(=O)C4CCCO4)CC3)cs2)cc1 (centres undefined)	none
O=C(c1cc(-c2ccco2)on1)N1CCc2ccccc2C1	M1 PAM 28.0
Cc1cc(-c2ccc(S(=O)(=O)NCc3ccc(Cl)cc3)cc2)on1	none
CCC1CCCCN1CCNS(=O)(=O)c1ccc2c(c1)oc(=O)n2C (centres undefined)	M1 antag 50
CN(C)CCCNC(=O)N1c2ccccc2C=Cc2ccccc21	M1 antag 97.5
CCN1C(=O)[C@H]2[C@@H](c3ccc(C(F)(F)F)cc3)N[C@]3(CCCN(Cc4ccc(C(F)(F)F)cc4)C3=O)[C@H]2C1=O	none
COC(=O)CN(C)C(=O)c1cccc(OC2CCN(S(=O)(=O)N(C)C)CC2)c1	none
N#CC1=C2SCCN2C(=O)C(C#N)C12CCCCC2 (centres undefined)	CHO-K1 Ca antag 25
C[N+]1(C)CCC(=C2c3ccccc3CC(=O)c3sccc32)CC1	M1 antag 94.6
COc1ccc(C(=O)/C=C\c2ccc(NC(=O)c3cccs3)cc2)cc1	CHO-K1 Ca antag 27
CCN(Cc1ccc(OC)c(COC)c1)CC1CCCN(CCc2cccc(F)c2)C1 (centres undefined)	none
O=[N+]([O-])c1cc(C(F)(F)F)cc([N+](=O)[O-])c1NCCNC(=S)Nc1ccc(Cl)c(Cl)c1	CHO-K1 Ca antag 27.4
COc1cc(OC)cc(C(=O)NC2CC3CCC(C2)N3C)c1 (centres undefined)	none
COc1ccccc1Oc1ccc2c(c1)C(=O)N(c1cccc3ncccc13)C2=O	CHO-K1 Ca antag 24
CCCCOC(=O)Cn1c(=O)n(CC(=O)OCCCC)c2ccccc21	none
O=C(Nn1cnnc1)c1ccc(F)cc1	none
COc1ccc(Cc2nnc(NC(=O)CSc3ccc(C)cc3)s2)cc1OC	M1 ag 61, CHO-K1 Ca PAM 42, CHO-K1 Ca ag 49
CC(=O)c1ccc(N2CCN(C(=O)/C=C/c3ccc(S(=O)(=O)NCc4ccco4)cc3)CC2)cc1	M1 antag 39
O=C(c1ccco1)N1CCN(C2CN(C3CCCCC3)S(=O)(=O)C2)CC1 (centres undefined)	none
CCc1nc2ccc(C(=O)N3CCN(c4cccc(C(F)(F)F)c4)CC3)cc2nc1CC	M1 antag 47
O=C(OC(c1ccccc1)c1nccc2ccccc12)c1cc([N+](=O)[O-])cc([N+](=O)[O-])c1 (centres undefined)	M1 antag 35
O=C(CCCCCN1C(=O)CCC1=O)Nc1ccc(Cl)c(C(F)(F)F)c1	CHO-K1 Ca ag 17
Cc1ccc(-c2noc(CC(=O)c3ccc([N+](=O)[O-])cc3)n2)cc1	none
OC(C#CCN1CCCCCC1)(c1ccccc1)c1cccnc1 (centres undefined)	M1 antag 99
COC(=O)C1=C(C)NC2=C(C(=O)CCC2)C1c1ccc(-c2ccsc2C(=O)OC)o1 (centres undefined)	M1 ag 25.3
Cc1cc(C)nc(/N=C(\N)Nc2ccc(OCc3ccccc3)cc2)n1	M1 antag 89.4, M1 ag 69.8, CHO-K1 Ca antag 89.2, CHO-K1 Ca ag 90.7
CC(=O)N1CCc2cc(S(=O)(=O)N3CCc4ccccc43)ccc21	M1 antag 60, CHO-K1 Ca ag 15
